{"source": "PubChem BioAssay AID588856", "about": "(National Center for Advancing Translational Sciences (NCATS), 2011)", "note": "About 3,100 (0.76%) of roughly 410,000 compounds were called active. The entries come from a sample that favours actives as a whole. A number with no mark means an inactive call. The call rests on the fitted dose curve; in most records, active means well fitted cell-killing curve with a large enough effect; inactive means no such curve, though single readings can be large or run the other way. Potency means the concentration at half of the fitted maximal effect."}
{"experiment": "qHTS for Inhibitors of TGF-b: Cytotox Counterscreen", "details": "HepG2 CAGA-GFP viability, ATP luminescence, 18 h; series mostly up to 46.1 µM; activity change, negative = cytotoxicity: at the top concentration", "summary_of_the_method": "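CellTiter-Glo luminescence gave cytotoxicity after 18 hours at 37 degrees C. The cells were HepG2 CAGA-GFP in 1% FBS DMEM, stimulated with 500 pg/mL TGF-beta after compound addition. %Activity was normalised to no-cell wells (complete cell-killing) and DMSO (no toxicity), and curves were fitted and classified.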", "units": {"activity change, negative = cytotoxicity": "%"}}
{"smiles": "COc1ccccc1CNC(=O)CCn1c(=O)c2ccccc2n(CC(=O)Nc2cccc(Cl)c2)c1=O", "activity change, negative = cytotoxicity": -16.8}
{"smiles": "Cc1ccc(C)c(OCC(=O)Nc2sc3c(c2C#N)CCCC3)c1C", "activity change, negative = cytotoxicity": -5.1}
{"smiles": "COc1ccc(-n2c(=O)c3c(c4cc(OC)ccc4n3C)n(Cc3cccc(C)c3)c2=O)cc1", "activity change, negative = cytotoxicity": -0.731}
{"smiles": "O=C(c1c(Cl)cccc1Cl)N1CCN(c2cccc3[nH]ccc23)CC1", "Potency": "0.447 µM (active)"}
{"smiles": "COc1ccc(OC)c(CNC(=O)c2c3c(nc4ccccc24)C(=O)N(C2CCCCC2)C3)c1", "activity change, negative = cytotoxicity": 1.46}
{"smiles": "Cc1cc(OC(C)C(=O)Nc2sc3c(c2C(N)=O)CCCC3)ccc1Cl", "note": "(configuration not stated)", "activity change, negative = cytotoxicity": -2.1}
{"smiles": "CCc1nc2ccc(C(=O)N(C)CCN(C)C)cn2c1N(CC)CCOC", "activity change, negative = cytotoxicity": 5.27}
{"smiles": "O=C(CSc1ccccc1)Nc1cc(Cl)ccc1Oc1ccccc1", "activity change, negative = cytotoxicity": -3.19}
{"smiles": "CCCn1c(SCC(=O)c2ccc3c(c2)OCCO3)nnc1C(C)C", "Potency": "10 µM (active)"}
{"smiles": "CN1c2ccc(Cl)cc2-c2nc(SCC(=O)Nc3cc(F)ccc3F)ncc2S1(=O)=O", "activity change, negative = cytotoxicity": -5.61}
{"smiles": "COc1cccc(CNC(=O)C(=O)NCC(c2cccs2)S(=O)(=O)c2ccccc2)c1", "note": "(configuration not stated)", "activity change, negative = cytotoxicity": -3.22}
{"smiles": "CCOC(=O)Nc1ccc(S(=O)(=O)N(C)C(C)C)cc1", "activity change, negative = cytotoxicity": 0.514}
{"smiles": "Cc1nn(Cc2ccc(F)cc2)c(C)c1NC(=O)c1cc(CC(C)C)on1", "Potency": "inactive"}
{"smiles": "O=C(NCCCN1CCN(c2cccc(Cl)c2)CC1)c1nnc(Cc2ccc(F)cc2Cl)o1", "Potency": "11.2 µM (active)"}
{"smiles": "COc1ccc(CS(=O)/C(Cl)=C(/Cl)C(=O)Nc2ccc(OC)nc2)cc1", "note": "(configuration not stated)", "Potency": "14.1 µM (active)"}
{"smiles": "COc1ccc2oc(-c3ccc(C)c(NC(=O)c4sc5ccccc5c4Cl)c3)nc2c1", "activity change, negative = cytotoxicity": -8.16}
{"smiles": "Cc1ccc(Cl)cc1N1CCN(C(=O)C2CCC(CNS(=O)(=O)c3cccs3)CC2)CC1", "note": "(configuration not stated)", "activity change, negative = cytotoxicity": -0.372}
{"smiles": "Cc1[nH]n(-c2ccccc2)c(=O)c1CCOC(=O)c1ccc(C(F)(F)F)cc1", "activity change, negative = cytotoxicity": -28.2}
{"smiles": "Oc1c(Cl)cc(Cl)c(Cl)c1Cc1c(O)c(Cl)cc(Cl)c1Cl", "Potency": "10 µM (active)"}
{"smiles": "O=C(CC1NCCc2ccccc21)Nc1cccc(Cl)c1", "note": "(configuration not stated)", "activity change, negative = cytotoxicity": -10.5}
{"smiles": "COc1ccc(-c2nc(S(=O)(=O)c3ccccc3)c(N3CCCCC3)o2)cc1", "activity change, negative = cytotoxicity": -4.93}
{"smiles": "Cc1ccccc1C(=O)Nc1sc2c(c1C(=O)N1CCC(C)CC1)CCCC2", "activity change, negative = cytotoxicity": -3.63}
{"smiles": "O=C(NCCc1ccc(Cl)cc1)c1ccc2c(c1)N(Cc1ccc(F)cc1)C(=O)CS2", "activity change, negative = cytotoxicity": -17.8}
{"smiles": "CCCCN1C(N)=NC[C@@H]1CC1CCCCC1", "activity change, negative = cytotoxicity": 9.04}
{"smiles": "CC1=C(C(=O)Nc2ccccc2)C(c2ccc(C)cc2)n2nc(SCc3ccccc3C)nc2N1", "note": "(configuration not stated)", "activity change, negative = cytotoxicity": 9.49}
{"smiles": "CC(C)(C)c1ccc(C(=O)C[n+]2cccc3cc(Cl)ccc32)cc1", "activity change, negative = cytotoxicity": -92}
{"smiles": "COc1ccc(-c2ccc(OC)c(C3C4C=CCC(C)C4C(=O)N3Cc3ccccc3)c2)cc1C", "note": "(configuration not stated)", "activity change, negative = cytotoxicity": 9.55}
{"smiles": "Cc1nnc2n1N=C(c1ccc3c(c1)NC(=O)CO3)CS2", "activity change, negative = cytotoxicity": -0.995}
{"smiles": "O=C1/C(=C\\c2ccc([N+](=O)[O-])cc2)CS(=O)(=O)C/C1=C/c1ccc([N+](=O)[O-])cc1", "Potency": "14.1 µM (active)"}
{"smiles": "CCOC(=O)Cn1c(=O)n(-c2ccccc2OC)c2nc(-c3cccc(F)c3)nc(C(N)=O)c21", "activity change, negative = cytotoxicity": 0.0444}
{"smiles": "O=c1n(Cc2cccc(C(F)(F)F)c2)c2ccccc2c2nc(-c3ccccc3)nn12", "activity change, negative = cytotoxicity": -19.5}
{"smiles": "Cc1ccc(NC(=O)c2nc(S(=O)(=O)Cc3cccc(C)c3)ncc2Cl)cc1", "Potency": "7.08 µM (active)"}
{"smiles": "CCOC(=O)N1CCc2c(sc3c2C(=O)NC(c2ccccc2F)N3)C1", "note": "(configuration not stated)", "activity change, negative = cytotoxicity": -25.8}
{"smiles": "Cc1c(CN2CCC(CO)(CCOc3ccccc3)CC2)[nH]c2ccc(Cl)cc12", "Potency": "20 µM (active)"}
{"smiles": "N#CCC(=O)N/N=C/c1cn(Cc2ccc3ccccc3c2)c2ccccc12", "Potency": "3.55 µM (active)"}
{"smiles": "CCOc1ccc2nc(N3CCC(C(=O)Nc4cc(C)ccc4C)CC3)sc2c1", "activity change, negative = cytotoxicity": -20.6}
{"smiles": "COc1ccc(CNC(=O)c2ccc3c(O)c(S(=O)(=O)c4ccccc4)c(=O)[nH]c3c2)cc1", "activity change, negative = cytotoxicity": -34.6}
{"smiles": "OC(c1ccc(Cl)cc1)c1ncc(-c2ccc(Cl)cc2)[nH]1", "note": "(configuration not stated)", "Potency": "11.2 µM (active)"}
{"smiles": "N#Cc1cc2[nH]c(=O)c(=O)[nH]c2cc1[N+](=O)[O-]", "activity change, negative = cytotoxicity": -56.5}
{"smiles": "Cc1cc(C)c(NC(=O)CN2C(=O)c3cccnc3Oc3ccc(Cl)cc32)c(C)c1", "activity change, negative = cytotoxicity": 4.94}
{"smiles": "Cc1ccc(C(=O)N2CCc3cc(CNC(=O)c4ccc(Br)cc4)ccc32)cc1", "activity change, negative = cytotoxicity": -18}
{"smiles": "Cc1ccccc1-c1nc2cc(NC(=O)c3cccc(OCCC(C)C)c3)ccc2o1", "activity change, negative = cytotoxicity": 2.29}
{"smiles": "O=C(CSc1nc2ccc(Nc3nc(N4CCOCC4)nc(N4CCOCC4)n3)cc2s1)NCc1ccco1", "activity change, negative = cytotoxicity": -31.4}
{"smiles": "O=C(Cn1ncn2nc(-c3cccs3)cc2c1=O)NCc1cccc(Br)c1", "activity change, negative = cytotoxicity": -4.13}
{"smiles": "CCOc1ccccc1C(=O)NC1(C(F)(F)F)NC(=O)N(CCc2ccc(OC)c(OC)c2)C1=O", "note": "(configuration not stated)", "activity change, negative = cytotoxicity": 2.01}
{"smiles": "CC(=O)c1ccc(NC(=O)C2CCN(S(=O)(=O)c3c(C)noc3/C=C/c3ccc(C)cc3)CC2)cc1", "activity change, negative = cytotoxicity": 6.96}
{"smiles": "CCc1nc2ccc(C(=O)Nc3ccc(OC)c(OC)c3)cn2c1N(C)C(=O)c1cccc(OC)c1", "activity change, negative = cytotoxicity": -0.381}
{"smiles": "O=C(Cc1ccc(Br)cc1)NCCN1CCOCC1", "activity change, negative = cytotoxicity": 4.13}
{"smiles": "CNC[C@H](CC1CCCCC1)NC[C@H](NCCC1CCCC1)[C@H](C)O", "Potency": "15.8 µM (active)"}
{"smiles": "CN(C)C1=NC[C@H](Cc2ccccc2)N1CCc1ccc(F)cc1", "activity change, negative = cytotoxicity": -8.32}
{"smiles": "COc1cccc2sc(N(CCCN(C)C)C(=O)CCS(=O)(=O)c3ccccc3)nc12", "Potency": "3.55 µM (active)"}
{"smiles": "Cc1ccc(C)c(Cn2c(CCCNC(=O)C3CCCCC3)nc3ccccc32)c1", "activity change, negative = cytotoxicity": -9.35}
{"smiles": "COc1ccc(CCNC(=O)c2cnc3sc(N4CCCCCC4)nn3c2=O)cc1OC", "activity change, negative = cytotoxicity": 4.28}
{"smiles": "CCN(CC)S(=O)(=O)c1ccc(N2CCCC2)c(NC(=O)c2ccc([N+](=O)[O-])o2)c1", "activity change, negative = cytotoxicity": -82.1}
{"smiles": "Fc1ccc(-c2csc(-c3ccc(C4SCCS4)cc3)n2)cc1F", "activity change, negative = cytotoxicity": -2.96}
{"smiles": "CCOc1n[nH]c(-c2ccccc2)n1", "activity change, negative = cytotoxicity": -32.4}
{"smiles": "Cc1cnc(NC(=O)c2ccccn2)s1", "Potency": "5.01 µM (active)"}
{"smiles": "O=C(COc1ccccc1C(=O)Nc1ccccc1)Nc1cccc(F)c1", "activity change, negative = cytotoxicity": -3.03}
{"smiles": "COc1ccc(N2CCN(c3nc(-c4ccccc4F)nc4ccccc34)CC2)cc1", "activity change, negative = cytotoxicity": -3.07}
{"smiles": "Cc1[nH]c2ccccc2c1C(=O)C(=O)N(C)c1ccccc1", "activity change, negative = cytotoxicity": -2.78}
{"smiles": "COc1cccc(-c2cc3nc(NCCOc4ccccc4Cl)n(C)c(=O)c3s2)c1", "activity change, negative = cytotoxicity": -25.5}
{"smiles": "COc1ccc(NC(=O)Cn2c(=O)n(CCC(C)C)c(=O)c3cccnc32)cc1Cl", "activity change, negative = cytotoxicity": -15.1}
